In PubChem BioAssay (NCI):
About 79,000 compounds went through this panel and 15% of them were active in at least one assay; those are over-represented in the sample as a whole. Active and inactive are the calls of the source. Rule as the data show it: active = growth inhibition above about 70%; inactive = the rest.

Experiment: NCI Yeast Anticancer Drug Screen. Data for the cln2 rad14 strain (AID 165);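 also: 0% = growth equal to vehicle treated cultures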
Conditions: S. cerevisiae cln2 rad14 strain, at 50.0 µM, hits give high values
Method in brief: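 Strain: cln2 rad14 yeast, altered in cell cycle control and DNA damage repair. Read-out: growth inhibition vs vehicle.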

Structure (SMILES) | growth inhibition
CC(C)CC(N)C(=O)OCN1C(=O)C2C3C=CC(C2C1=O)C1C2C(=O)N(COC(=O)C(N)CC(C)C)C(=O)C2C31 (centres undefined) | 36.5% (inactive)
O=c1ccc2ccc(O)c(O)c2o1 | 18.1% (inactive)
CCOC(=O)NC(CI)(c1ccccc1)c1ccccc1 | 7.2% (inactive)
CCC/C=C(/CC)COC(C)=O | -7.25% (inactive)
[O]=[W](=[O])([OH])[OH] | 11.7% (inactive)
N#CC(C#N)=C/C=C/C=C/c1c(Cl)cccc1Cl | -3.25% (inactive)
CC1(C)OCC(C2OC3OC(C)(C)OC3C2O)O1 (centres undefined) | -15.8% (inactive)
CN(C)CCOC(=O)C(C)(C)Sc1ccc(Cl)cc1 | -5.35% (inactive)
O=C1OC(c2ccc(Cl)cc2)=N/C1=C\c1c(Cl)cccc1Cl | 11.9% (inactive)
COc1ccc(-c2cc(=O)c3c(OC)cccc3o2)c(OC)c1OC | 0.95% (inactive)
Nc1ccc(C(=O)c2ccccc2)cc1Cl | 6.75% (inactive)
C=C1C(=O)[C@@]23CC[C@@H]4[C@@]5(C)CCC[C@@]4(OC5=O)[C@@]2(C)CC[C@@H]1C3 | 89.3% (active)
CCOc1cc2c(cc1C/C=C/c1ccc(OC)cc1)OCO2 | -0.75% (inactive)
N[C@H](C(=O)O)[C@H]1ON=C(Cl)[C@@H]1O | 16.6% (inactive)
N#CCCN(C1=NN(C(=O)CC(=O)Nc2ccccc2)C(c2ccccc2)C1)c1ccccc1Cl (centres undefined) | 27.9% (inactive)
CC1=Nc2c(ccc3c2C(=O)c2ccccc2C3=O)NC(c2ccncc2)C1 (centres undefined) | 17.6% (inactive)
CC1(C2(C)SCCS2)SCCS1 | 11.2% (inactive)
CCOC(=O)Cc1n[nH]c(=O)c2ccccc12 | -21.4% (inactive)
NC(=O)C1CC(I)C2CC1C(=O)O2 (centres undefined) | 4.3% (inactive)
Cc1cc[n+](CCc2c[nH]c3ccccc23)cc1C | 20.4% (inactive)
Cc1cccc(C(=O)NCCN(C)C)c1[N+](=O)[O-] | 14.9% (inactive)
CN1c2ccccc2C(=O)NC12CCN(CCCC(=O)c1ccc(F)cc1)CC2 | 35.6% (inactive)
CCOC(=O)c1nc2ccc(C(F)(F)F)cc2nc1NCc1ccc(F)cc1 | 10.2% (inactive)
NC(=O)NC(=O)CC1NC(=O)NC1=O (centres undefined) | 12.1% (inactive)
